# Screens as filed in PubChem.
# Artemis inh: Artemis endonuclease inhibitors, primary screen, biochemical, fluorescence intensity, FAM/BHQ-1 hairpin substrate | recombinant Artemis, quenched FAM hairpin cleavage fluorescence | inhibition, % at 10 µM | 0.78% of 30,000 active;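 active = at 10 µM dose, at least 30% inhibition, measured as corrected fluorescence normalized to stimulator and neutral control wells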
# Target sequence (Q96SD1 whole entry, looked up): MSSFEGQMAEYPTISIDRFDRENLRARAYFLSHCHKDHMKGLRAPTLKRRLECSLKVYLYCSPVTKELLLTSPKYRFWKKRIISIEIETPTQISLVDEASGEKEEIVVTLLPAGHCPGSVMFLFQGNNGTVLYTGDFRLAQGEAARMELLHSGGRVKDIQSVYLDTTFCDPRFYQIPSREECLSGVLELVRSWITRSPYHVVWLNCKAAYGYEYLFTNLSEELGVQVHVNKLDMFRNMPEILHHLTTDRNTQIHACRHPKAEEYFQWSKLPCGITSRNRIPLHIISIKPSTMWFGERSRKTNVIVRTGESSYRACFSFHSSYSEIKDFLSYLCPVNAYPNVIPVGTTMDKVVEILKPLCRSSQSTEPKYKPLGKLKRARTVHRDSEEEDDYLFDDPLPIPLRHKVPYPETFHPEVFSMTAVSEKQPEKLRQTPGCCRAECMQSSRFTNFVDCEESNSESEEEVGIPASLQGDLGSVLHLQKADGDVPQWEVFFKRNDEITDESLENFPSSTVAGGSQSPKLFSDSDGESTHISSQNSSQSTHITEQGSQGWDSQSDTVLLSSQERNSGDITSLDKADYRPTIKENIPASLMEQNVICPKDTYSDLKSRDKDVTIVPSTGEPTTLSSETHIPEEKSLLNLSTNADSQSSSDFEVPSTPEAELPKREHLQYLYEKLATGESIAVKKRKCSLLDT
# Starred values were filed as active, the others as inactive. The sample as a whole holds a higher share of hits than the screen did.
SMILES,Artemis inh
O=C(CSc1nc(-c2ccccc2)c(-c2ccccc2)[nH]1)NCCN1C(=O)CSC1=O,-2
CN(C)c1ccc(/C=C/C=C2/SC(=S)N(c3ccccc3)C2=O)cc1,9
O=C(NC1CCCCCCC1)NC1CCCCC1,-4
Cc1sc(NC(=O)C2CCCCC2C(=O)O)c(C(N)=O)c1-c1ccccc1 (stereo unspecified),2
CNC(=O)CN(C1CCCCC1)S(=O)(=O)c1ccc(OC)c(Cl)c1,0
CCOC(=O)c1c(C)sc2c1N(C(=O)CN1CCOCC1)c1cc(Cl)ccc1S2,-5
CCOC(=O)C(C)n1cnc2c(cnn2-c2ccc(Cl)cc2)c1=O (stereo unspecified),-6
CN1CCN(CCC(=O)Nc2ccc3c(c2)OCO3)CC1,2
Cc1ccc(S(=O)(=O)N2CCN(C(=O)CN3CCOCC3)C2c2ccccc2)cc1 (stereo unspecified),-4
O=C(N/N=C/c1cccs1)c1cc(-c2ccc3ccccc3c2)n[nH]1,34*
O=C(COC(=O)c1cc(-c2ccco2)nc2ccccc12)NCc1ccc2c(c1)OCO2,23
CC(=O)NC(c1ccco1)c1ccc2cccnc2c1O (stereo unspecified),-3
C=CCn1c(N)c(C(=O)OCCC)c2nc3ccccc3nc21,40*
O=C(c1ccccc1-c1ccccc1)N1CCCC1,-11
COc1ccc(Cl)cc1S(=O)(=O)Oc1ccc(NC(C)=O)cc1,-3
COc1cc(C(=O)Nc2ccc(S(=O)(=O)Nc3cc(C)on3)cc2)cc(OC)c1OC,-7
CCCC(O)(CCN(C)C)c1ccc(OC)cc1 (stereo unspecified),-1
Cn1cc(CC(=O)Nc2cccc(C#N)c2)c2ccccc21,-8
COc1ccc(S(=O)(=O)N2CCCC(C(=O)NCc3ccncc3)C2)cc1 (stereo unspecified),-3
CCOc1ccccc1N1CN(CC)CNC1=S,55*
COc1ccc(-c2nn(-c3ccccc3)cc2CO)cc1,4
Cc1[nH]c(=O)[nH]c(=O)c1S(=O)(=O)N1CCCC1,-1
CCOC(=O)c1ccc(NC(=O)CNS(=O)(=O)c2ccccc2)cc1,0
CC(C)C(C(=O)O)N1C(=O)/C(=C/C=C/c2ccco2)SC1=S (stereo unspecified),39*
CN(C)/N=C/c1c(O)ccc2ccccc12,-1
SMILES,Artemis inh
O=C(O)c1ccccc1C(=O)OCc1ccccc1,-4
Cc1noc(C)c1S(=O)(=O)N(CCc1ccccc1)Cc1ccccc1,9
CCN1CCN(C(=O)c2ccc(NS(=O)(=O)c3ccccc3)cc2)CC1,-8
Cc1nnc(-c2ccccc2)c(=O)n1/N=C/c1c(O)ccc2ccccc12,47*
CCCS(=O)(=O)N1CCCC(C(=O)N2CCN(C(=O)OCC)CC2)C1 (stereo unspecified),-4
Cc1ccc2c(c1)c1c3n2CCN(C(=O)CN2CCN(C)CC2)C3CCC1 (stereo unspecified),8
O=C(OCc1ccccc1)c1ccc2c(c1)-c1ccccc1C2=O,5
O=C(Nc1c(Cl)cc(Cl)cc1C(=O)NCc1cccnc1)c1ccc(Cl)cc1Cl,0
CC(=O)N(C)c1ccc(OCC(O)Cn2c3ccc(Cl)cc3c3cc(Cl)ccc32)cc1 (stereo unspecified),0
S=c1[nH]nc(-c2ccccc2)o1,2
O=C1c2ccccc2C(=O)N1OCc1cccc(Cl)c1,55*
O=C(COC(=O)c1cc(-c2ccc(Cl)s2)nc2ccccc12)NCc1ccco1,32*
O=C(NNC(=O)c1ccc([N+](=O)[O-])o1)c1ccccc1,0
O=C(Nc1ccc2nc(-c3ccco3)c(-c3ccco3)nc2c1)NC1CC1,50*
CSc1nnc(-c2cc3ccccc3cc2O)n1C,-1
COc1ccc(C(=O)N2c3ccccc3C(=O)OC2c2ccc3c(c2)OCO3)cc1 (stereo unspecified),-8
C=C(C)c1cccc(C(C)(C)NC(=O)N(Cc2ccccc2)Cc2ccco2)c1,-6
CC(C)(C)Nc1nc(NN)nc(NC(C)(C)C)n1,43*
COC(=O)CNC(=O)C(C)NC(=O)CNC(=O)OCc1ccccc1 (stereo unspecified),1
CC(C)c1ccc(OCc2ccc(C(=O)N3CCN(c4ccccn4)CC3)cc2)cc1,4
CCC1CCCCN1S(=O)(=O)c1ccc(C(=O)Nc2nnc(-c3ccccc3Cl)o2)cc1 (stereo unspecified),36*
CCn1c(-c2ccccc2Cl)nn(CC(=O)Nc2ccccc2C)c1=S,-4
Cc1cc(-c2csc(N)n2)c(C)n1C,32*
Cc1ccc(S(=O)(=O)Nn2c(C)ccc2C)cc1,10
C=CCn1c(SCc2c(C(=O)OC)sc(N)c2C(=O)OC)nnc1-c1ccc(Br)cc1,5
SMILES,Artemis inh
CC(C)Cn1c2c(c(O)c(C(=O)Nc3ncccc3O)c1=O)CCCC2,30*
COc1ccc(Cl)cc1Nc1nc(C)cc(C)c1C(N)=O,-7
C=CCSc1nnc2c(n1)OC(c1c(C)[nH]n(-c3ccccc3)c1=O)Nc1ccccc1-2 (stereo unspecified),-6
N#Cc1cc2c(nc1SC1CCCCC1O)CCCC2 (stereo unspecified),4
O=C(CSc1ncnc2c1nnn2-c1ccc(F)cc1)NCC1CCCO1 (stereo unspecified),0
COc1cc(S(=O)(=O)NCc2ccccc2)ccc1F,-15
O=c1[nH]c2c(s1)C(c1ccco1)C1C3CCC(C3)C1S2 (stereo unspecified),14
CCCOC(=O)/C(=C\c1ccc([N+](=O)[O-])o1)NC(=O)c1ccccc1,5
CCOc1ccc(S(=O)(=O)N(CC(=O)N/N=C/c2ccc(-c3ccc([N+](=O)[O-])cc3)o2)c2ccccc2)cc1,27
O=[N+]([O-])c1ccccc1/C=C/C=N/n1c(-c2ccc(Cl)cc2)n[nH]c1=S,30*
O=C(NCCO)c1ccc2nc(-c3ccco3)c(-c3ccco3)nc2c1,38*
CC(C)COc1ccc2[nH]c3c(c2c1)CCCC3=O,1
CCOC(=O)C1=C(O)CSC1=Nc1ccccc1,-2
COC(=O)c1ccc(Cl)c(-c2ccc(/C=N/NC(=O)Nc3ccccc3)o2)c1,-2
CCOC(=O)c1cc(C#N)c(Oc2ccccc2OC)nc1-c1ccccc1,6
Cc1nc(SCC(=O)N2CCc3ccccc32)n[nH]1,0
CC(C)Oc1cccc(C(=O)NC(=S)Nc2cccc(C(F)(F)F)c2)c1,0
COc1cc(Nc2nnc(C)s2)c(Cl)cc1Cl,-3
CCOC(=O)Cc1csc(NS(=O)(=O)c2ccc(F)cc2)n1,1
COC(=O)c1cc(Br)c(=O)n(CCC2=CCCCC2)c1,-2
O=C(NC1CCCCCCC1)c1ccccc1O,0
Cc1cc2ncn(C(=O)N3CCCCCC3)c2cc1C,7
N=c1c(C(=O)NCc2ccco2)cc2c(=O)n3ccccc3nc2n1Cc1ccccc1,23
Cc1[nH]n2c(=O)cc(-c3ccc([N+](=O)[O-])cc3)nc2c1-c1ccccc1,32*
COc1ccc(OC)c(Nc2nc(N)nc(-c3cc4ccccc4o3)n2)c1,1
CC(C)c1ccc(Nc2nc(NCc3ccco3)nc(N3CCOCC3)n2)cc1,21
CCOC(=O)c1ccc(NC2=CC(=O)C(=O)c3ccccc32)cc1,66*
CC(=O)N(/N=C1\Sc2ccccc2C1=O)c1ccccc1,31*
N#CCCNc1ccc(OCCC#N)cc1,-3
